# Measurements reported in the supplement of paper PMC10127200.
# Counter-ions that a name gives are not always drawn.
# Tests used:
# Experiment in all cases: Euclidean distance of Cell Painting phenotypic profile (signed KS, 77 features) to DMSO centroid (dimensionless distance); higher = stronger phenotypic change vs DMSO (phenoactivity)
# Details in all cases: 48 h; 5 or 10 uM (library dependent)
# 786-O = test system: 786-O
# Method in brief: (§1)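 Phenoactivity is computed as Euclidean distance to the median vehicle profile. The profiles, drawn from 77 Harmony features scored as signed Kolmogorov-Smirnov statistics versus same-plate vehicle wells, were corrected for plate position, correlation-weighted and replicate-averaged at the top dose. Stained cells were imaged confocally at 20X (9 fields/well) after 48 h with library compounds at 10 or 5 uM, 0.1% DMSO final, in five cancer lines and a healthy fibroblast line.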
# A549 = test system: A549
# Method in brief: as §1
# DU145 = test system: DU145
# Method in brief: as §1
# FB = test system: FB
# Method in brief: as §1
# HEPG2 = test system: HEPG2
# Method in brief: as §1
# OVCAR4 = test system: OVCAR4
# Method in brief: as §1
Compound,Euclidean distance (786-O),Euclidean distance (A549),Euclidean distance (DU145),Euclidean distance (FB),Euclidean distance (HEPG2),Euclidean distance (OVCAR4)
CC(NC(C)(C)C)C(=O)c1cccc(Cl)c1 (stereo unspecified) [Amfebutamone (Bupropion) HCl],1.39,0.604,0.844,0.936,0.484,1.02
COc1ccc2c3c([nH]c2c1)C(C)=NCC3 [Harmaline],1.25,0.845,1.34,1.09,0.398,1.37
CC[C@@H]1/C=C/C=C/C[C@H](C)[C@H](O)[C@](C)(O)C(=O)[C@H](C)[C@@H](O)[C@H](C)C(=O)[C@H](C)[C@@H](O)[C@H](C)/C=C/C(=O)O[C@H]2[C@@H](C)[C@@H](CC1)O[C@@]1(CC[C@@H](C)[C@@H](C[C@H](C)O)O1)[C@@H]2C [Oligomycin A],1.81,2.18,1.46,0.998,3.19,1.22
[O-][n+]1ccccc1[S-].[O-][n+]1ccccc1[S-].[Zn+2] [Zinc Pyrithione],6.27,4.94,7.6,6.01,5.34,6.33
O=C(O[C@H]1C[N+]2(CCCOc3ccccc3)CCC1CC2)C(O)(c1cccs1)c1cccs1 [Aclidinium Bromide],1.15,1.13,1.29,0.774,0.61,1.23
O=[N+]([O-])C(Br)(CO)CO [Bronopol],1.36,1.03,1.02,0.825,0.735,1.59
CN(C)Cc1c[nH]c2ccccc12 [Gramine],1.2,0.885,1.29,0.772,0.674,1.45
Oc1ccc(Cl)cc1Cc1cc(Cl)ccc1O [Dichlorophene],0.835,1.05,1.3,1.16,0.516,1.18
C/C(=C\c1csc(C)n1)[C@@H]1C[C@@H]2O[C@@H]2CCC[C@H](C)[C@H](O)[C@@H](C)C(=O)C(C)(C)[C@@H](O)CC(=O)O1 [Epothilone A],3.01,2.89,4.3,2.5,2.34,3.02
O=c1[nH]c2ccccc2n1C1CCN(CCCC(c2ccc(F)cc2)c2ccc(F)cc2)CC1 [Pimozide],1.83,3.09,1.3,1.12,0.874,0.955
COC(=O)C1=CCCN(C)C1 [Arecoline],0.942,1.44,0.841,1.01,0.762,0.957
CCN1C[C@]2(OC(=O)c3ccccc3NC(C)=O)CC[C@H](OC)[C@@]34[C@@H]2C[C@@H]([C@@H]13)[C@@]1(O)C[C@H](OC)[C@H]2C[C@@H]4[C@]1(O)[C@H]2OC [Lappaconitine],0.914,0.59,–,1.1,0.579,1.35
CO[C@]12C[C@@H](COC(=O)c3cncc(Br)c3)CN(C)[C@@H]1Cc1cn(C)c3cccc2c13 [Nicergoline],1.37,0.701,–,0.963,0.72,0.762
C/C(=C\c1csc(C)n1)[C@@H]1C[C@@H]2O[C@]2(C)CCC[C@H](C)[C@H](O)[C@@H](C)C(=O)C(C)(C)[C@@H](O)CC(=O)O1 [Epothilone B],2.58,2.49,3.95,2.82,1.98,2.11
COc1cc(OC)c(OC)cc1C=O [Asaraldehyde],1.25,0.833,0.776,1.31,1.73,1.06
Cc1cccc(C)c1NC(=O)CN1CCCC1=O [Nefiracetam],1.15,0.499,–,0.708,1.11,1.2
O=C(O)c1nn(Cc2ccc(Cl)cc2Cl)c2ccccc12 [Lonidamine],0.877,1.12,–,1.09,0.957,1.52
O=C/C=C/c1ccccc1 [Cinnamaldehyde],1,0.658,0.988,0.954,1.14,0.848
CC(C)[C@H](N)C(=O)N1CCC[C@H]1B(O)O [Talabostat (Val-boroPro. PT-100)],1.38,0.905,1.12,1.08,0.878,0.712
COC1=C[C@@H]2[C@@H]3Cc4ccc(OC)c(O)c4[C@]2(CCN3C)CC1=O [Sinomenine],0.934,0.651,–,0.89,0.668,0.854
CN(C)C(=O)Oc1cccc([N+](C)(C)C)c1 [Neostigmine Bromide],1.45,0.931,0.914,0.963,0.858,1.53
COc1ccc(C(CN(C)C)C2(O)CCCCC2)cc1 (stereo unspecified) [Venlafaxine],0.992,0.49,–,0.691,0.558,1.02
CN[C@@H]1[C@@H](O)[C@@H](O[C@@H]2[C@@H](O)[C@H](O[C@H]3O[C@H](CN)CC[C@H]3N)[C@@H](N)C[C@H]2N)OC[C@]1(C)O.CN[C@@H]1[C@@H](O)[C@@H](O[C@@H]2[C@@H](O)[C@H](O[C@H]3O[C@H]([C@@H](C)N)CC[C@H]3N)[C@@H](N)C[C@H]2N)OC[C@]1(C)O.CN[C@@H]1[C@@H](O)[C@@H](O[C@@H]2[C@@H](O)[C@H](O[C@H]3O[C@H]([C@@H](C)NC)CC[C@H]3N)[C@@H](N)C[C@H]2N)OC[C@]1(C)O [Gentamicin Sulfate],1.29,1.18,1.22,0.978,0.832,1.02

Compound,Euclidean distance (786-O),Euclidean distance (A549),Euclidean distance (DU145),Euclidean distance (FB),Euclidean distance (HEPG2),Euclidean distance (OVCAR4)
CN[C@@H]1[C@@H](O)[C@@H](O[C@@H]2[C@@H](O)[C@H](O[C@H]3O[C@H]([C@@H](C)O)[C@@H](O)[C@H](O)[C@H]3N)[C@@H](N)C[C@H]2N)OC[C@]1(C)O [Geneticin (G418 Sulfate)],1.73,0.917,1.4,1.24,1.23,1.53
CC(=O)OC12COC1CC(O)C1(C)C(=O)C(O)C3=C(C)C(O)CC(O)(C(OC(=O)c4ccccc4)C21)C3(C)C (stereo unspecified) [10-Deacetylbaccatin-III],1.79,1.11,0.834,1.7,1.38,1.4
C[C@]12CCC(=O)C(O)=C1CC[C@@H]1[C@@H]2CC[C@]2(C)C(=O)CC[C@@H]12 [Formestane],1.02,0.913,–,1.08,0.763,0.703
CC[C@@]1(O)C(=O)OCc2c1cc1n(c2=O)Cc2cc3ccccc3nc2-1 [Camptothecin],3.86,3.88,–,4.14,2.87,3.96
CCCCCCCCC(=O)NCc1ccc(O)c(OC)c1 [Nonivamide],1.37,0.987,–,0.925,0.607,1.31
O=C(CC1NCCCC1O)Cn1cnc2cc(Br)c(Cl)cc2c1=O (stereo unspecified) [Halofuginone],3.67,3.22,–,3.62,3.81,3.65
N#C[C@H](O[C@@H]1O[C@H](C(=O)O)[C@@H](O)[C@H](O)[C@H]1O)c1ccccc1 [Laetrile],0.989,0.766,–,0.899,0.702,1.45
C[C@]12CC[C@@H](O)C[C@@H]1CC[C@@H]1[C@@H]2CC[C@]2(C)C(=O)CC[C@@H]12 [Androsterone],1.51,0.773,1.2,1.28,0.665,1.07
COc1ccc(C(=O)N2CCCC2=O)cc1 [Aniracetam],0.962,1.09,–,1.01,0.635,1.07
C=CC(=O)N[C@H]1C=C(C)c2c(-c3cnc4ccccc4c3)c3c(N)ncnc3n2C1,1.49,1.6,–,1.95,1.26,1.39
CN1CCCCC1Cn1cc(C(=O)c2cc([N+](=O)[O-])ccc2I)c2ccccc21 (stereo unspecified),0.823,1.18,1.02,1.47,–,1.19
Cn1c(COP(=O)(NCCBr)NCCBr)cnc1[N+](=O)[O-] [Evofosfamide (TH-302)],1.45,2.69,0.904,1.3,1.86,2.84
CCc1c(C(=O)C(N)=O)c2c(OCC(=O)O)cccc2n1Cc1ccccc1,0.933,1.14,1.33,0.633,0.812,0.982
O=P1(NCCCl)OCCCN1CCCl (stereo unspecified) [Ifosfamide],0.866,0.788,1.12,0.925,1.13,1.39
CCN1CCN(C(=O)Cc2ccc(Nc3ncc(F)c(Nc4ccc(C(=O)Nc5ccccc5Cl)cc4)n3)cc2)CC1 [Aurora A Inhibitor I],5.7,4.77,1.39,3.33,4.52,3.43
C=CC[C@]1(O)CC[C@H]2[C@@H]3CCC4=CC(=O)CCC4=C3C=C[C@@]21C [Altrenogest],1.11,2.59,–,1.16,0.983,1.02
CN1C(=O)CCS(=O)(=O)C1c1ccc(Cl)cc1 (stereo unspecified) [Chlormezanone],1.52,0.681,–,0.695,0.59,1.23
CC(=O)c1c(O)cc(C)oc1=O [Sodium dehydroacetate],0.865,0.572,–,0.998,0.348,0.896
COc1cc(C)[nH]c(=O)c1CNC(=O)c1c(C)n([C@H](C)C2CCN(CC(F)(F)F)CC2)c2ccccc12,1.35,1.09,–,1.42,0.588,0.987
O=c1cccc2n1C[C@@H]1CNC[C@H]2C1 [Cytisine],1.35,0.65,–,1.05,1.09,2.07
C[C@]12CC[C@H]3[C@@H](CC[C@@]45O[C@@H]4C(O)=C(C#N)C[C@]35C)[C@@H]1CC[C@@H]2O [Trilostane],1.94,1.35,–,0.851,1.01,1.12
N[C@@H](Cc1ccc(N(CCCl)CCCl)cc1)C(=O)O [Melphalan],2.91,2.76,1.19,2.75,2.72,2.13
CCN(C)C(=O)Oc1cccc([C@H](C)N(C)C)c1 [Rivastigmine Tartrate],0.824,0.471,0.382,0.816,0.806,1.45
